Source: PubChem
FMDV antiviral: High Throughput Screening for Foot and Mouth Disease Virus Antivirals; FMDV antiviral cell-based qHTS; Potency, µM (doses to about 57.9 µM), for the others: at the top dose activity change, negative = inhibition, actives largely listed as inhibitors; actives 1.2% (n = 410,000); calls by dose curve; tested in HEK293T cells; further: read-out not given here; nearly all actives have a fitted effect of over 45% in size
RE007 growth inh: qHTS Assay for Inhibitors of the HIV-1 protein Vpr; S. pombe RE007 Vpr strain, BacTiter-Glo ATP luminescence, 24 h; Potency, µM (titrated, usually from 92.2 µM), inactives show at the highest dose activity change, negative = less growth, most hits filed as inhibitors; actives 0.21% (n = 360,000); AID 651644, 2012; active means well fitted falling curve with a large enough effect; inconclusive means small, poorly fitted or top-dose-only effect; inactive means no such curve, though single readings can be large or run the other way; further: nearly all actives have a fitted effect of over 50% in size
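Fission yeast RE007 carrying one integrated HIV-1 vpr copy, seeded at OD 0.01 in PMG+AL medium with 23 nL pinned compound. Grown 24 h at 30 degrees; viability read by BacTiter-Glo luminescence after 5 min.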
Sm TGR block: qHTS Assay for the Inhibitors of Schistosoma Mansoni Peroxiredoxins; AID 485364, 2010; purified TGR, DTNB reduction, TNB absorbance 405 nm; Schistosoma mansoni thioredoxin glutathione reductase (TGR), Q962Y6; actives 3% (n = 360,000); Potency, µM (series often up to 114 µM), without a hit: top-dose activity change, negative = inhibition, hits mostly inhibitors; further: nearly all actives have a fitted effect of over 60% in size
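Kinetic colorimetric format: TGR-catalysed, NADPH-driven DTNB reduction monitored via TNB absorbance. Enzyme dispensed at 20 nM; compound exposure 15 min at room temperature before reaction start.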
Tb PYK inh: qHTS of Trypanosoma Brucei Inhibitors | pyruvate kinase (Trypanosoma brucei), Q57TT1 | TbPYK enzyme, Kinase-Glo Plus ATP luminescence, 45 min | Potency, µM (highest dose often 76.8 µM), for inactives: at the top dose activity, negative = inhibition, hits mostly inhibitors | actives 0.12% (n = 410,000); further: nearly all actives have a fitted effect of over 50% in size
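Assay buffer: 50 mM TEA pH 7.2, 100 mM KCl, 10 mM MgCl2, 0.05% BSA, 0.01% Tween-20. Pyruvate kinase from T. brucei plus substrate met compound, then ADP (130 uM final). Luminescence was read post 45 min RT.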
Active calls of the source: *; ? = inconclusive; . = not tested or not shown; [ ] = dose if it differs, or a comment. Only some compounds are listed: those with a hit (about 3.7% of all), similar ones and a draw of the others. Unless noted, the call rests on the fitted dose curve; in most records, active means well fitted curve in the direction sought with a large enough effect; inconclusive means small, poorly fitted or top-dose-only effect, or another doubt; inactive means no such curve, though single readings can be large; an effect the other way counts as inactive or inconclusive. On the % scale 0 is the no-effect control and ±100 the full control effect; potency means the concentration at half of the fitted maximal effect.

SMILES	FMDV antiviral	RE007 growth inh	Sm TGR block	Tb PYK inh
Cc1nc2ccc(S(=O)(=O)CCC(=O)Nc3ccc(Cl)cc3)cc2s1	-23%	.	-23%	-4%
Cc1cccc(Cn2c(CNS(=O)(=O)c3ccc4c(c3)CCCC4)nc3cccnc32)c1	65%	.	4%	4%
CCCCNC(=O)CCCn1c(=O)c2ccccc2n(Cc2cccc(Cl)c2)c1=O	-22%	.	-6%	-8%
Cc1nc(-c2ccc(NC(=O)c3ccccc3)cc2)cs1	-42%	45µM*	-10%	?
COc1ccc2c3c([nH]c2c1)C(C)NCC3 (centres undefined)	-23%	-5%	11µM*	2%
CCN(CC)S(=O)(=O)c1ccc(NC(=O)c2ccc3c(=O)n4c(nc3c2)CCCCC4)cc1	28µM*	.	-4%	-14%
CC1(C)CC(=O)C2=C(C1)N(Cc1ccco1)C(=O)C2(NC(=O)C1CCCCC1)C(F)(F)F (centres undefined)	14%	3%	32µM*	-3%
Cc1cc(C)c2c(=O)n(CC(=O)NCCCN3CCOCC3)sc2n1	-14%	?	?	6.3µM*
Cc1c(C(=O)OCC(=O)c2c(N)n(CC(C)C)c(=O)n(C)c2=O)oc2ccccc12	?	8%	-10%	-2%
COc1ccccc1C1CCN(C(=O)c2ccccc2)CC1	-23%	-6%	-18%	-11%
CC1CCN(C(=O)COC(=O)/C=C/c2ccc(Br)o2)CC1	1%	-14%	8.9µM*	-27%
Cc1nc2scc(-c3ccccc3)c2c(=O)n1N=C1C=CC(=O)C=C1	28µM*	-4%	-5%	4µM*
CCOC(=O)c1c(NC(=O)CSc2cn(CCNC(=O)c3c(F)cccc3F)c3ccccc23)sc2c1CCCC2	-17%	.	4%	6%
COc1ccc2cc(CN(Cc3ccco3)C(c3nnnn3C3CCCCC3)C(C)C)c(=O)[nH]c2c1 (centres undefined)	16µM*	-16%	?	-9%
COc1ccc2[nH]c(C)c(C(=O)CN3CCc4cc(OC)c(OC)cc4C3)c2c1	-23%	11%	-1%	-2%
COc1cccc(/C=N/N2C(=O)CSC2=S)c1O	1%	5%	5.6µM*	?
Cc1ccc(S(=O)(=O)Cc2ccc(C(=O)N3CCN(Cc4ccccc4)CC3)o2)cc1	.	.	35µM*	.
COCc1cc(C)n(CC(=O)Nc2ccc(NC(C)=O)cc2)c(=O)c1C#N	3%	.	0%	-1%
CCN(C(=O)CSc1nc(C)nc2sc(C)c(C)c12)c1ccc(F)cc1	?	-8%	-8%	2%
CCc1ccc(/C=C2\SC(=S)N(CCCC(=O)Nc3ccccn3)C2=O)cc1	20µM*	-8%	3%	-4%
CCc1oc2ccccc2c1C(=O)c1cc(I)c(O)c(I)c1	.	.	.	-15%
O=S(=O)(c1ccccc1)N1CCN(c2ccnc3cc(Cl)ccc23)CC1	25µM*	-17%	.	-13%
Cc1cccc(OCCn2c(SCC(=O)O)nc3ccccc32)c1	-12%	.	-1%	-28%
CCOC(=O)C1=C(C)N(c2ccc(C)cc2)C(=O)/C1=C\c1ccc(O)c(OC)c1	?	-14%	3.2µM*	?
CCCCCCCCCCOC(=O)Cn1c(COc2ccc(OC)cc2)[n+](C)c2ccccc21	?	-18%	-12%	-1%
SMILES	FMDV antiviral	RE007 growth inh	Sm TGR block	Tb PYK inh
Cc1cc(C)c(NC(=O)C2CCN(c3nn4c(=O)cc(C)nc4s3)CC2)c(C)c1	2%	.	11%	3%
Cn1cnnc1SCc1ccccc1	-25%	4%	-3%	4%
COc1cccc(OC)c1-c1nn2c(-c3cc(-c4ccccc4)n[nH]3)nnc2s1	-23%	7%	13µM*	-2%
Cn1cnnc1SCc1ccc(-c2ccc(Br)cc2)o1	-6%	-27%	25µM*	1%
CC(C)C(c1nnnn1Cc1ccco1)N1CCN(c2nc3ccccc3s2)CC1 (centres undefined)	22µM*	7%	?	-18%
COC(=O)C1=C(C)N(Cc2ccc(C)cc2)C(=O)/C1=C\c1ccc(O)c(OC)c1	?	10%	?	?
CN1CCN=C(c2ccccc2)c2cc(Cl)ccc21	.	.	.	0%
CCOC(=O)c1c(S(=O)(=O)NCCCc2ccco2)c(C)n(C)c1C	35%	1%	28µM*	-9%
O=C(O)c1cnn2c(C(F)(F)F)cc(-c3ccco3)nc12	-18%	16%	?	2%
Cc1sc2ncn(CC(=O)Nc3ccc(C(C)C)cc3)c(=O)c2c1S(=O)(=O)N1CCN(c2ncccn2)CC1	-10%	.	-6%	-1%
Cc1cc(/C=C2/C(=O)NC(=O)N(C)C2=O)c(C)n1-c1ccccc1	34%	?	.	-1%
CCOC(=O)C1=C(C)NC2=C(C(=O)c3ccccc32)C1c1ccc([N+](=O)[O-])o1 (centres undefined)	?	12%	0%	-4%
COc1ccc(C(=O)N2CCN(c3ccc(NC(=O)c4ccco4)cc3)CC2)cc1	-26%	-4%	8%	0%
COc1ccc(NC(=O)C(C)N(c2ccccc2)S(C)(=O)=O)cc1 (centres undefined)	-11%	.	3%	-3%
COc1ccc(C2C(C(=O)Nc3cccnc3)=C(C)Nc3nc(-c4ccco4)nn32)cc1 (centres undefined)	-13%	13%	50µM*	-5%
CC1(NC(=O)N2CCCCC2)CCS(=O)(=O)C1 (centres undefined)	0%	-11%	0%	1%
NC(CSCc1cccc(Br)c1)C(=O)O (centres undefined)	8%	-8%	40µM*	-7%
Nc1ccc(Cc2ccc(N)c(O)c2)cc1O	68%	-25%	40µM*	-4%
O=C(NCCc1ccccn1)C1CC12CCN(C(=O)c1c(F)cccc1Cl)CC2 (centres undefined)	5%	.	.	.
CC(=O)c1cccc(NS(=O)(=O)c2c(C)nc3sc(C)cn3c2=O)c1	-21%	.	3%	-5%
O=C(NCC1CCC2(CCN(Cc3ccc4ncccc4c3)CC2)O1)C1CCCO1 (centres undefined)	-4%	.	.	.
Cc1ccc(C)c(N2CCN(c3nc4ccccc4c(=O)n3-c3ccc(Cl)cc3)CC2)c1	-19%	.	-1%	0%
CC(=O)N1c2ccc(S(=O)(=O)NCC3CCC(C(=O)Nc4ccc(C)c(C)c4)CC3)cc2CC1C (centres undefined)	18µM*	.	-1%	-2%
CNC(=O)c1cc2c(n(-c3ccc(C)cc3)c1=O)CC(C)(C)CC2=O	-7%	.	1%	5%
